# Results as given in the supplement of paper PMC11001985.
# Unmarked numbers belong to inactive results.
# Compound: C#CCNC(=O)CCSSCCC(=O)NCCc1ccc(C=O)c(C=O)c1
# Test: lysine labeling ratio R10:1 (500 µM / 50 µM probe), SILAC-ABPP in living cells; higher = lower intrinsic lysine reactivity toward the probe, active = 2 or less
# Conditions: HeLa; probe concentrations 500 vs 50 µM
# Procedure, shortened: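 The two probe levels, 50 µM and 500 µM, of an alkyne-tagged, disulfide-linked lysine probe were applied to living light and heavy SILAC HeLa cells in PBS at room temperature, and the labels were run in both forward and reverse orientation. Mixed lysates underwent biotin-azide click chemistry, trypsin digestion, neutravidin capture, DTT release and alkylation before LC-MS/MS on a TIMS-TOF Pro. R is the filtered median high-probe/low-probe MS1 peptide ratio for each lysine, summarised as the median over forward and reverse replicates. Nothing above 20 is reported; such values are set to 20.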
# UniProt Q01082, sequence (Q01082 whole entry): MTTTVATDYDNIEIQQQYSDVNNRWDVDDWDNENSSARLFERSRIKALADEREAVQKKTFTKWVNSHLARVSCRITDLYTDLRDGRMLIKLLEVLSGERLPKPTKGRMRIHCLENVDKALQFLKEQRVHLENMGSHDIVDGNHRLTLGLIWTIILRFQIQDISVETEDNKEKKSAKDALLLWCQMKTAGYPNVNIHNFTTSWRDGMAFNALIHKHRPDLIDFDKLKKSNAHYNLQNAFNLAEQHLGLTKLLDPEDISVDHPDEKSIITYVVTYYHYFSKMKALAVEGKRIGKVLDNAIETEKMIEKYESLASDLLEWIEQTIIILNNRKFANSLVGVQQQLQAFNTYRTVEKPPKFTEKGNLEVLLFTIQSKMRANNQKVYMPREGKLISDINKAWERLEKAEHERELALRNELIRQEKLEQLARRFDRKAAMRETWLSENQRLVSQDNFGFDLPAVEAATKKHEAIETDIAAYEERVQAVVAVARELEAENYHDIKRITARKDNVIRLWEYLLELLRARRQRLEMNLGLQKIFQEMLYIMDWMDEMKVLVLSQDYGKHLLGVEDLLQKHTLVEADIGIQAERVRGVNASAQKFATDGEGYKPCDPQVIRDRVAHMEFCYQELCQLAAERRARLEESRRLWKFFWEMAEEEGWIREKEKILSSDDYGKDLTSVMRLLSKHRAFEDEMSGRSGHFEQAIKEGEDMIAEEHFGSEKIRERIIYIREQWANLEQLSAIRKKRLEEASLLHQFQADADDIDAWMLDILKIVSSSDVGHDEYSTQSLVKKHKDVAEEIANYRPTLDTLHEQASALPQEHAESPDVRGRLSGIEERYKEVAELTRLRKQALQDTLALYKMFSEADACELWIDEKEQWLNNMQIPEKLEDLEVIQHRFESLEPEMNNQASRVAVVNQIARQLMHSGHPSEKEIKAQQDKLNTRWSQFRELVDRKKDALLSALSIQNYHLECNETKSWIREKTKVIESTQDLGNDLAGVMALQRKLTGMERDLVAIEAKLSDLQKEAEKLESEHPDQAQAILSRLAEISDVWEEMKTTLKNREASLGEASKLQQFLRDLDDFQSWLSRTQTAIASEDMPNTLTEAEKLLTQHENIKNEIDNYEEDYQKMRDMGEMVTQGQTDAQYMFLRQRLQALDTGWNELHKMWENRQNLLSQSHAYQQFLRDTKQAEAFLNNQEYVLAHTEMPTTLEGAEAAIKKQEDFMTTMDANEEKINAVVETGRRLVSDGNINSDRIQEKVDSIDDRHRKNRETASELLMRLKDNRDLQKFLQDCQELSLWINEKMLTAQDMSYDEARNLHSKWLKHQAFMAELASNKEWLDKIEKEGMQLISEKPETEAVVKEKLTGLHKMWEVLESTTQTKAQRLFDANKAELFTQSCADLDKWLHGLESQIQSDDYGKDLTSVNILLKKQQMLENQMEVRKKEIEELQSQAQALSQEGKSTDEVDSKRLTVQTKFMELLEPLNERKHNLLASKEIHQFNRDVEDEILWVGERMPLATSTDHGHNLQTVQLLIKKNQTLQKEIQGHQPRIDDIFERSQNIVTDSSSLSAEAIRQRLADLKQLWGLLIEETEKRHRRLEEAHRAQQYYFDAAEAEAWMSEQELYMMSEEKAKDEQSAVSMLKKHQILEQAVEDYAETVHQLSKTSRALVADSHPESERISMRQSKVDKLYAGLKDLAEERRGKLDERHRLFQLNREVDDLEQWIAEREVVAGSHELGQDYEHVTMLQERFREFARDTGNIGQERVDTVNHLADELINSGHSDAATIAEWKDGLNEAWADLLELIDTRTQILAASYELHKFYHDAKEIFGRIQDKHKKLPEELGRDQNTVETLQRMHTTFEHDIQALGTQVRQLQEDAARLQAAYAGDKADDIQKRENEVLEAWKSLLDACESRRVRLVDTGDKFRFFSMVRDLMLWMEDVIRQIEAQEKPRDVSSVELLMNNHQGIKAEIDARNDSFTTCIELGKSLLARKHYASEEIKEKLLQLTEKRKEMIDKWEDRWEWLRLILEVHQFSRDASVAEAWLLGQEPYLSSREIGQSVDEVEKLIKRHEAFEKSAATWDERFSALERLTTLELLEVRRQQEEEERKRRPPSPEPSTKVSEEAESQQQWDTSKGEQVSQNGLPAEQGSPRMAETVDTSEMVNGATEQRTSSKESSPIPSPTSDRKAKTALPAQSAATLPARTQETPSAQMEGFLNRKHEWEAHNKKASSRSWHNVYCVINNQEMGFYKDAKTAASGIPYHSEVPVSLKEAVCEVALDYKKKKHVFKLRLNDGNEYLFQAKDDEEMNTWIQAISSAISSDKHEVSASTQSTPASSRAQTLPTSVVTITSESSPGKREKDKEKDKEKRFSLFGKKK
# UniProt Q16181, sequence (Q16181 whole entry): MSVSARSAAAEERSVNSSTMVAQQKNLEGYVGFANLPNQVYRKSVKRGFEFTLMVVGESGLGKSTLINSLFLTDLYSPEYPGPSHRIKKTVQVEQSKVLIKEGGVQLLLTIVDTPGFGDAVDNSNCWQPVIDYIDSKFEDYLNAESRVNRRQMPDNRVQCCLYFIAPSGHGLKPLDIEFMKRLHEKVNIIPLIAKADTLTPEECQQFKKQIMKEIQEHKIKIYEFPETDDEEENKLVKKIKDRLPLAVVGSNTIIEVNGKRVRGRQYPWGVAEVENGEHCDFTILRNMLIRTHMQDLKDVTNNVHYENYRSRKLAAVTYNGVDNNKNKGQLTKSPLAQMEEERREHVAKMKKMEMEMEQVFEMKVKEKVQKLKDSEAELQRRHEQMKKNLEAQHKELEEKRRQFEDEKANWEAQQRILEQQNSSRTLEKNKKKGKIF
# UniProt P05141, sequence (P05141 whole entry): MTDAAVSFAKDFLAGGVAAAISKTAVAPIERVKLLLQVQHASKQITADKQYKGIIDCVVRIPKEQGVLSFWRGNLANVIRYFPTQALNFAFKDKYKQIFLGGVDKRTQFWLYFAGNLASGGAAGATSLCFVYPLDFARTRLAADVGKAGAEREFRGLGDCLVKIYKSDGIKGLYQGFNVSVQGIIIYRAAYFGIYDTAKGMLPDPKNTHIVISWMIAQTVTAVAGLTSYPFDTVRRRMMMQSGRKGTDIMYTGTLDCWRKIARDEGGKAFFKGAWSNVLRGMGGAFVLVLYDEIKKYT
# UniProt Q9UPY5, sequence (Q9UPY5 whole entry): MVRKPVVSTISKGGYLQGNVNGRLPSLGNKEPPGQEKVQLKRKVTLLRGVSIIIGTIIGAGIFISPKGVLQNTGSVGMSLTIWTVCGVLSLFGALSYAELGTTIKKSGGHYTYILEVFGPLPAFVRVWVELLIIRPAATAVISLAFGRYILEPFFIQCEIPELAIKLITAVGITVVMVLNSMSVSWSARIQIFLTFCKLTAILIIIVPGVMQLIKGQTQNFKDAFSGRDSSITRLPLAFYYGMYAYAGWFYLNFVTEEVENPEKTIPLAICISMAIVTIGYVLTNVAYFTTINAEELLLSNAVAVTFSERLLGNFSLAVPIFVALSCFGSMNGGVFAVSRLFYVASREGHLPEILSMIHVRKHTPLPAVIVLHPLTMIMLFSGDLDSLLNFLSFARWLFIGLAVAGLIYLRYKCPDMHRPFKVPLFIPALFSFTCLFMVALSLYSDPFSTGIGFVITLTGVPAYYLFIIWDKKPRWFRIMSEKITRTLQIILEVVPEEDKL
# UniProt Q5T9A4, sequence (Q5T9A4 whole entry): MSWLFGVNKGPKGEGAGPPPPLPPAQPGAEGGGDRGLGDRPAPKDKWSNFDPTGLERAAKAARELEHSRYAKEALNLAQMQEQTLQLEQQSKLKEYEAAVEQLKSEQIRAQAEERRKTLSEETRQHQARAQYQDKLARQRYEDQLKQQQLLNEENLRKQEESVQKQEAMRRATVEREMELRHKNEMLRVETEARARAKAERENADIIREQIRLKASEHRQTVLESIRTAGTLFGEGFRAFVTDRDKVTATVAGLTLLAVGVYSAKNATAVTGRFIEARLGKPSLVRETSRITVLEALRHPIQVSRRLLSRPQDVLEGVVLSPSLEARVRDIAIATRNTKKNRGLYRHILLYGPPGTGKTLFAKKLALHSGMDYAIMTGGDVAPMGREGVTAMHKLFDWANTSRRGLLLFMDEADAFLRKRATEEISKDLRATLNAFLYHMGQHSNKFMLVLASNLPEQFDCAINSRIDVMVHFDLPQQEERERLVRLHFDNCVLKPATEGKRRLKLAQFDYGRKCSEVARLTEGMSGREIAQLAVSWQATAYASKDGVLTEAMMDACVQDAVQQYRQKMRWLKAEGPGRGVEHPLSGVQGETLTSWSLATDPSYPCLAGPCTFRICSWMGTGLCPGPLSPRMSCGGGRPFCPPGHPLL
# UniProt P25705, sequence (P25705 whole entry): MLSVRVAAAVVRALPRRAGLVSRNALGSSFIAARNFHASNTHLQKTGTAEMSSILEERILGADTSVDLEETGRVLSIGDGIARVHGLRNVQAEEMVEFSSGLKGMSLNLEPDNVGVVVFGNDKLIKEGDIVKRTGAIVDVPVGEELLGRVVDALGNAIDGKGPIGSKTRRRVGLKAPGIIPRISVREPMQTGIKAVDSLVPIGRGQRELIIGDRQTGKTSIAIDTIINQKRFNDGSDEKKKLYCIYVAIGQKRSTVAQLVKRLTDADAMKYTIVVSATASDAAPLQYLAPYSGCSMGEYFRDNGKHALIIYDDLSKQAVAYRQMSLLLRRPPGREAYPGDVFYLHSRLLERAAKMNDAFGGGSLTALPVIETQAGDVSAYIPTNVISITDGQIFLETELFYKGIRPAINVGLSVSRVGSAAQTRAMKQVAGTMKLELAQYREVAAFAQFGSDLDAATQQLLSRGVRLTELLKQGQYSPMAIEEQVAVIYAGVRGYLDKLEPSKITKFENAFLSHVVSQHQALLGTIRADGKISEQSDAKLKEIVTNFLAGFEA
# UniProt Q9UII2, sequence (Q9UII2 whole entry): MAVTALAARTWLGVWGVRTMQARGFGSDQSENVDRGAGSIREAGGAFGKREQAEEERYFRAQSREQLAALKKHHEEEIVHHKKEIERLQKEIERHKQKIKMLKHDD
row,Target,lysine labeling ratio R10:1
1,CSPG4 (lysine site: K831) (UniProt Q6UVK1),5.17
2,PNN (lysine site: K157) (UniProt Q9H307),1.95 (active)
3,ITGA6 (lysine site: K986) (UniProt P23229),1.78 (active)
4,ATAD3B (lysine site: K135) (UniProt Q5T9A4),2.68
5,ITGA5 (lysine site: K943) (UniProt P08648),2.54
6,SLC25A5 (lysine site: K23) (UniProt P05141),3.58
7,ANTXR1 (lysine site: K94) (UniProt Q9H6X2),2.11
8,SEMA4D (lysine site: K104) (UniProt Q92854),0.575 (active)
9,SLC7A11 (lysine site: K222) (UniProt Q9UPY5),2.71
10,SUB1 (lysine site: K41) (UniProt P53999),1.41 (active)
11,S100A6 (lysine site: K47) (UniProt P06703),6.34
12,UniProt P25705 (lysine site: K230),2.24
13,SPTBN1 (lysine site: K997) (UniProt Q01082),2.87
14,UniProt O43570 (lysine site: K279),2.86
15,FLOT1 (lysine site: K220) (UniProt O75955),2.84
16,UniProt Q16181 (lysine site: K408),3.83
17,RPS19 (lysine site: K7) (UniProt P39019),4.55
18,RPL14 (lysine site: K85) (UniProt P50914),1.23 (active)
19,UniProt Q9UII2 (lysine site: K49),3.39
20,UniProt Q15149 (lysine site: K2037),1.95 (active)
21,SLC25A13 (lysine site: K235) (UniProt Q9UJS0),2.23
22,UniProt Q12884 (lysine site: K591),1.95 (active)
